# Laboratory results from the supplement of paper PMC6555819.
# Key:
# Assay in all cases: PBM binding z-score (relative to random genomic background probes); higher = stronger binding; sequences stand for … in GC…GCGATTGACAGCGTAGAATGAAGG
# [1] = tested on: PPARg:RXRa DBDmut IVT, anti-RXR (DBD mutation: RXRa K156A/R161A, NR concentration 270 nM, RXRa partner concentration 90 nM)
# Outline: (§1)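 Custom Agilent 4×180K protein-binding microarrays carried double-stranded probes, each with a 34-nt variable region. These regions held direct-repeat seeds, single-nucleotide variants, half-site ablations and random human genomic background sequences. Ligand-free nuclear receptor dimers were incubated on the arrays for 1 h, antibodies against each partner (one per run) detected binding, and scanned fluorescence was regression-normalized. Binding z-scores take the random background probes as reference.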
# [2] = tested on: PPARg:RXRa IVT, anti-PPARg (NR concentration 270 nM, RXRa partner concentration 90 nM)
# Outline: as §1
# [3] = tested on: PPARg DBDmut:RXRa IVT, anti-PPARg (DBD mutation: PPARg1 K132A/R137A, NR concentration 270 nM, RXRa partner concentration 90 nM)
# Outline: as §1
# [4] = tested on: PPARg DBDmut IVT, anti-PPARg (DBD mutation: PPARg1 K132A/R137A, NR concentration 270 nM)
# Outline: as §1
# [5] = tested on: PPARg homodimer (NR concentration 180 nM)
# Outline: as §1
# [6] = tested on: PXR:RXRa (NR concentration 270 nM, RXRa partner concentration 90 nM)
# Outline: as §1
# [7] = tested on: PXR homodimer (NR concentration 270 nM)
# Outline: as §1
# [8] = tested on: RARa:RXR (NR concentration 270 nM, RXRa partner concentration 90 nM)
# Outline: as §1
# [9] = tested on: RARa homodimer (NR concentration 270 nM)
# Outline: as §1
# [10] = tested on: RARb:RXRa (NR concentration 270 nM, RXRa partner concentration 90 nM)
# Outline: as §1
Sequence,PBM binding z-score [1],PBM binding z-score [2],PBM binding z-score [3],PBM binding z-score [4],PBM binding z-score [5],PBM binding z-score [6],PBM binding z-score [7],PBM binding z-score [8],PBM binding z-score [9],PBM binding z-score [10]
CCAGACAGGTGAGAATGTAACTCAGCCTCGATTA,0.965,0.029,-1.25,0.0266,0.565,-0.276,0.0874,-0.141,1.11,0.234
ATCGAAAGGTCGAGAGGTGAGTATACAGAAAGGC,-0.201,1.82,0.777,0.861,2.03,2.69,-0.031,3.73,0.105,3.88
TTACCAATGTGAAGGTCGTTGATCCCTCTGTAGA,0.314,0.221,-0.143,0.211,0.84,1.37,0.539,1.45,0.451,0.862
ATCGAAAGGTCGTGAGATGAGTATACAGAAAGGC,-0.3,1.61,1.59,1.02,1.18,3,0.0556,3.62,0.436,3.91
ATCTCTAGGTAACCAAGTTCGGTGAATGCCGAAC,3.09,2.93,1.06,1.09,0.509,0.501,0.469,0.415,0.268,0.571
ACTTACGTGTCAACGAGGTTATAGCACGCGTATA,0.785,1.07,0.246,0.671,0.479,1.26,0.652,1.65,0.0685,1.2
TTACCAAGGTGAGATGAGGTCGTTGATCCAACTC,1.15,2.16,-0.0123,0.496,0.827,5.21,0.58,2.44,0.0224,1.83
ATAGGTAGGTTACATCCGGGTCATTCAGGCTATG,3.73,3.91,0.843,0.221,1.99,3.53,3.04,3.51,1.15,2.39
TCCTGTAGATCAATAGAGGTTAAGAAAGTGCGCT,1.98,0.459,0.335,0.281,0.185,2.91,0.378,1.59,0.54,0.925
CAGCCTAGGTCAGGGCCAGTATCGGAGGAACGTT,1.72,1.55,-1.42,-1.35,0.632,0.107,-1.08,0.761,-0.159,3.54
ACAGACAGGTGATAAAGGTAACTCAGGCTATCAT,-0.135,0.46,-0.885,-0.537,0.207,-0.0528,0.0239,0.267,-0.124,0.423
CCTTACGGGTCCCGAGGTTATAGCACGACGAGCG,-1.26,-0.545,-0.471,-1.66,-0.111,0.32,-0.277,0.482,0.138,0.514
GCATATAGGAAATACAAGGTGAAAGTCCGATTGT,-0.0437,0.645,-0.0022,0.353,0.365,0.166,0.0769,0.702,0.755,0.29
ATATGTAGGTTAGCTGGGGTCATTCGGACTAGGC,6.85,6.3,3.21,1.98,4.23,6.74,5.39,6.34,1.19,3.05
ATCTCTAGGTTAAGTTCAGTGAAAGATCGATAGA,3.77,3.34,1.74,1.46,2.01,2.47,2.53,1.75,1.83,2.61
CCTACTGGGCCACGAAAGGTCATTAATTCAGTGA,5.58,5.87,1.7,0.266,3.46,5.12,1.71,5.32,1.1,3.79
TCTCGGAGGACACGAAATGTCAGAGCTCGACATC,1.31,-0.0738,0.273,-0.287,-0.365,-0.0137,-0.515,0.332,-0.679,1.56
TGAATGAGGTTGTAAGATCAGGGAACGTTGCAAA,-0.831,-0.0172,0.744,-0.354,-0.324,-0.125,-0.318,0.203,-0.183,0.0234
TAGCGTAGGTCATTCAGGGGCCAGTATAGAAAGC,0.864,1.61,0.591,0.134,2.48,3.08,0.138,4.5,0.404,3.99
TCTTGTAGATCAACAGGAGGTTAAGATAGATCGA,1.53,1.03,0.933,1.02,0.31,0.729,-0.114,1.05,0.362,0.506
CCCACTGGGGCAAGGTTACCATAACGCACAGCCA,4.18,5.58,2.71,0.0183,1.07,0.144,-0.536,1.05,0.0116,1.75
CCTATTAGTCGACCATAAGGGCAACCGAAGCTCG,0.311,-0.00504,0.93,-1.02,0.749,0.26,0.25,0.415,0.709,1.24
CAAACTAGGTCACGAAAGGTCACAGTCGAATGAC,8.61,9.14,2.02,1.37,4.6,6.61,1.31,7.03,2.46,5.7
CTCGAAAGGGCGGTTGAGGTGAGTATACGGATAA,-0.112,-0.15,0.116,0.0622,0.247,0.233,0.128,0.395,-0.275,1.08
ACAGACAGGTGGGTGAAGGTAACTCAGCTGGACG,0.962,1.16,0.32,-0.724,0.276,-0.217,0.171,0.0103,-0.0597,0.155

Sequence,PBM binding z-score [1],PBM binding z-score [2],PBM binding z-score [3],PBM binding z-score [4],PBM binding z-score [5],PBM binding z-score [6],PBM binding z-score [7],PBM binding z-score [8],PBM binding z-score [9],PBM binding z-score [10]
TCTTGTAGATCAATACAGGTTAAGAAAGTGCGCT,2.28,1.23,0.912,1.31,1.18,1.76,0.308,1.1,0.461,0.5
TGAATCAGGTTAAAGATCAGGGAACGTGGCGTCG,2.15,3.33,0.98,0.175,0.529,0.343,-0.173,1.17,0.262,0.993
ATCGAAAGGTCGAAGGTGAGGATACCCACCCGAA,0.202,2.45,0.792,0.619,1.6,3.14,0.0224,4.45,0.541,3.66
TCTAGTAGGCCAGAGGGTCACTCAAGAGGTACGG,3.6,4,-0.235,0.392,0.62,1.76,-0.532,2.51,-0.0158,2.37
CCTATTAGTTGACCATAAGAGCAACCGAAGCTCG,0.641,0.0362,0.382,0.759,2.08,0.627,0.992,0.532,2.97,0.667
CATACAGGGTCAGCTAGGCCAGATTAGGGACGGC,1.11,1.98,0.335,-0.106,1.45,2.26,-0.138,3.04,0.588,3.91
AGAACGAGGGCACGCTGACTTGATAGCAGAGTAG,3.96,4.19,0.288,0.937,-0.0871,0.461,-0.269,0.898,-0.516,2.44
TCATATAGGTAAACAGGTGATAGTCCGTAAGTTA,4.54,3.86,2.2,1.3,1.51,0.551,0.241,0.892,1.46,0.497
GCAGATAGGTGAAACGCAGGTAACTCAGGGTGGC,3.27,1.58,0.0261,-0.672,-0.419,-0.335,-0.798,0.347,-0.582,0.748
CCTTACGGGTCACGAGGTGATAGCACGACGAGCG,3.97,5.24,1.17,1.06,3.17,3.69,-0.0631,5.02,0.649,4.27
ATCTCTAGGTAAGACTCAGTTCAGGGAAGAACGC,1.95,0.842,1.12,0.798,0.913,1.19,1.64,0.799,1.28,0.579
GGATATAGGTAATACAAGGTGAAAGTCCGATTGT,5.48,5.34,1.29,1.44,1.17,1.02,0.527,2.01,1.8,0.806
ATACCAAGGTGATCGTGAGGTCGTTGACACTAAC,0.337,1.12,-0.329,0.642,1.07,3.23,1.34,2.52,0.306,1.4
CTTACTGGGCCAAGGTCATTGATCAGTCAAAGCA,6.43,6.49,1.83,1.71,2.67,3.89,1.48,4.38,0.236,3.38
AGAACGAGGGCAATGAGTCGATAGCACGGGTGGC,3.4,2.38,-0.0536,-0.236,-0.174,0.0741,0.415,-0.0854,-0.378,1.9
CTCGAAAGGTCGGTTGAGGTGAGTATACGGATAA,-0.0424,0.699,0.597,-0.651,0.927,3.19,-0.354,3.13,0.103,2.98
TCTTGTAGTTCAATAGAGGTTAAGAAAGTGCGCT,1.53,0.937,0.563,1.1,1.14,4.2,1.73,2.4,0.814,2.22
CCTACTGGTCCAAAAAGGTCATTGATGCCGATAA,0.397,1.54,0.257,0.0096,3.82,5.11,5.49,4.95,2.48,3.94
TAGCCCAGGTCAGATCGGGCCAGTATACGCTATA,-0.572,1.18,-0.255,-0.724,-0.165,1.48,-0.562,1.11,-0.626,2.91
GCGACTGGGGCAAAGCAGGCTACCATAAGGTTGG,4.44,3.34,-0.239,-0.307,-0.349,-0.574,-0.689,-0.126,-1.27,0.579
TAGCTTAGGTCATTCAGGGGCCAGTATAGAAAGC,1.24,1.84,0.465,1.33,2.5,2.96,0.636,4.06,0.433,3.88
GCGACTTGGGCAAAGCAGGTTACCATAAGGTTGG,-0.00446,-0.245,-0.728,-1.56,-0.641,-0.189,-0.923,0.287,-1.35,-0.0319
TAGCCTAGGTCATTCGGCCAGTATAGTACGCATC,1.85,2.83,-0.386,-0.398,0.361,1.39,-0.455,2,-0.658,3.6
GCTAGTTGGTCAATAAAAGGTCACACACCGGTCG,1.64,3.07,0.532,0.266,4.72,5.3,1.4,5.89,3.47,4.33
